The campaign covered roughly 5,500 compounds. About 2,000 (36%) were called active. Another 18% or so got no clear call; they are omitted. No stated cut-off is given here; in the data, active means normalized growth mostly below about 0.91 (no sharp cut-off); inconclusive means no clear call, values can overlap the other calls; inactive means mostly above about 0.92. Some of the results follow.
Experiment: chemical genetic growth profiling, strain panel (AID 1159580);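 further: tested at 20 µM; growth read once vehicle control cultures reached saturation at 30 °C; 1 = growth at the plate median or of vehicle wells; lower values mean less growth of the strain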
Details: growth OD

Measured: normalized growth

CCCc1nn(C)c2c(=O)[nH]c(-c3cc(S(=O)(=O)N4CCN(C)CC4)ccc3OCC)nc12
inactive: S. cerevisiae deletion strains, locus YJR075W, strain HOC1, hits give low values 1.02 | S. cerevisiae deletion strains, locus YKL009W, strain mrt4, hits give low values 1.01 | S. cerevisiae deletion strains, locus YKL068W, hits give low values 0.995 | S. cerevisiae deletion strains, locus YKL085W, strain MDH1 (second series), hits give low values 0.996 | S. cerevisiae deletion strains, locus YKL085W, strain MDH1, hits give low values 0.996 | S. cerevisiae deletion strains, locus YKL160W, strain elf1, hits give low values 0.999 | S. cerevisiae deletion strains, locus YKL190W, strain CNB1, hits give low values 1.02 | S. cerevisiae deletion strains, locus YKR026C, strain gcn3, hits give low values 1 | S. cerevisiae deletion strains, locus YKR091W, strain srl3, hits give low values 0.987 | S. cerevisiae deletion strains, locus YLL001W, strain dnm1, hits give low values 0.992 | S. cerevisiae deletion strains, locus YLL026W, hits give low values 0.985 | S. cerevisiae deletion strains, locus YLL041C, strain sdh2, hits give low values 0.992 | S. cerevisiae deletion strains, locus YLR027C, strain aat2, hits give low values 0.992 | S. cerevisiae deletion strains, locus YLR039C, strain RIC1, hits give low values 1.02 | S. cerevisiae deletion strains, locus YLR058C, strain SHM2, hits give low values 1.02 | S. cerevisiae deletion strains, locus YLR102C, strain apc9, hits give low values 0.988 | S. cerevisiae deletion strains, locus YLR113W, strain HOG1, hits give low values 1.03 | S. cerevisiae deletion strains, locus YLR221C, strain rsa3, hits give low values 0.988 | S. cerevisiae deletion strains, locus YLR258W, strain gsy2, hits give low values 0.984 | S. cerevisiae deletion strains, locus YLR262C, strain YPT6 (second series), hits give low values 0.986 | S. cerevisiae deletion strains, locus YLR262C, strain YPT6, hits give low values 1.05 | S. cerevisiae deletion strains, locus YLR268W, strain sec22, hits give low values 0.993 | S. cerevisiae deletion strains, locus YLR320W, strain mms22, hits give low values 0.986 | S. cerevisiae deletion strains, locus YLR330W, strain CHS5, hits give low values 1.02 | S. cerevisiae deletion strains, locus YLR342W, strain FKS1 (second series), hits give low values 1.03 | S. cerevisiae deletion strains, locus YLR342W, strain FKS1, hits give low values 0.99 | S. cerevisiae deletion strains, locus YLR357W, strain rsc2, hits give low values 0.983 | S. cerevisiae deletion strains, locus YLR370C, strain arc18, hits give low values 0.988 | S. cerevisiae deletion strains, locus YLR371W, strain rom2, hits give low values 0.978 | S. cerevisiae deletion strains, locus YLR384C, strain iki3, hits give low values 0.981 | S. cerevisiae deletion strains, locus YLR418C, strain cdc73, hits give low values 0.987 | S. cerevisiae deletion strains, locus YML016C, strain PPZ1, hits give low values 1.02 | S. cerevisiae deletion strains, locus YML032C, strain rad52, hits give low values 1 | S. cerevisiae deletion strains, locus YML120C, strain ndi1, hits give low values 0.995 | S. cerevisiae deletion strains, locus YML124C, strain tub3, hits give low values 0.99 | S. cerevisiae deletion strains, locus YMR058W, strain fet3, hits give low values 0.999 | S. cerevisiae deletion strains, locus YMR078C, strain ctf18, hits give low values 1.01 | S. cerevisiae deletion strains, locus YMR125W, strain sto1, hits give low values 0.981 | S. cerevisiae deletion strains, locus YMR129W, hits give low values 0.974 | S. cerevisiae deletion strains, locus YMR205C, strain PFK2, hits give low values 0.981 | S. cerevisiae deletion strains, locus YMR223W, strain ubp8, hits give low values 1 | S. cerevisiae deletion strains, locus YMR231W, strain pep5, hits give low values 0.988 | S. cerevisiae deletion strains, locus YMR263W, strain SAP30, hits give low values 1.03 | S. cerevisiae deletion strains, locus YMR307W, strain GAS1, hits give low values 1.1 | S. cerevisiae deletion strains, locus YNL067W, strain RPL9B, hits give low values 1.03 | S. cerevisiae deletion strains, locus YNL071W, strain lat1, hits give low values 0.991 | S. cerevisiae deletion strains, locus YNL128W, strain TEP1, hits give low values 1.02 | S. cerevisiae deletion strains, locus YNL153C, strain GIM3, hits give low values 1.02 | S. cerevisiae deletion strains, locus YNL183C, strain NPR1, hits give low values 0.978 | S. cerevisiae deletion strains, locus YNL209W, strain ssb2, hits give low values 0.99 | S. cerevisiae deletion strains, locus YNL233W, strain BNI4, hits give low values 1.02 | S. cerevisiae deletion strains, locus YNL248C, strain rpa49, hits give low values 0.981 | S. cerevisiae deletion strains, locus YNL250W, strain rad50, hits give low values 0.995 | S. cerevisiae deletion strains, locus YNL271C, strain bni1, hits give low values 0.99 | S. cerevisiae deletion strains, locus YNL298W, strain CLA4, hits give low values 0.984 | S. cerevisiae deletion strains, locus YNL307C, strain MCK1, hits give low values 0.995 | S. cerevisiae deletion strains, locus YNL322C, strain KRE1 (second series), hits give low values 0.982 | S. cerevisiae deletion strains, locus YNL322C, strain KRE1, hits give low values 1.01 | S. cerevisiae deletion strains, locus YNR049C, strain mso1, hits give low values 0.992 | S. cerevisiae deletion strains, locus YNR052C, strain pop2, hits give low values 1 | S. cerevisiae deletion strains, locus YOL006C, strain TOP1, hits give low values 1.1 | S. cerevisiae deletion strains, locus YOL012C, strain htz1 0.868 | S. cerevisiae deletion strains, locus YOL147C, strain pex11, hits give low values 0.985 | S. cerevisiae deletion strains, locus YOR001W, strain rrp6, hits give low values 0.999 | S. cerevisiae deletion strains, locus YOR061W, strain CKA2, hits give low values 1.02 | S. cerevisiae deletion strains, locus YOR069W, strain VPS5, hits give low values 1.02 | S. cerevisiae deletion strains, locus YOR070C, strain gyp1, hits give low values 0.984 | S. cerevisiae deletion strains, locus YOR080W, strain dia2, hits give low values 0.996 | S. cerevisiae deletion strains, locus YOR083W, strain WHI5, hits give low values 0.987 | S. cerevisiae deletion strains, locus YOR106W, strain vam3, hits give low values 0.987 | S. cerevisiae deletion strains, locus YOR136W, strain idh2, hits give low values 0.991 | S. cerevisiae deletion strains, locus YOR144C, strain elg1, hits give low values 0.986 | S. cerevisiae deletion strains, locus YOR184W, strain ser1, hits give low values 0.988 | S. cerevisiae deletion strains, locus YOR231W, strain MKK1, hits give low values 1.03 | S. cerevisiae deletion strains, locus YOR265W, strain rbl2, hits give low values 1 | S. cerevisiae deletion strains, locus YOR270C, strain vph1, hits give low values 0.983 | S. cerevisiae deletion strains, locus YOR290C, strain snf2, hits give low values 1 | S. cerevisiae deletion strains, locus YOR316C, strain cot1, hits give low values 0.991 | S. cerevisiae deletion strains, locus YPL051W, strain arl3, hits give low values 0.993 | S. cerevisiae deletion strains, locus YPL055C, strain LGE1, hits give low values 1.05 | S. cerevisiae deletion strains, locus YPL078C, strain atp4, hits give low values 0.994 | S. cerevisiae deletion strains, locus YPL106C, strain sse1, hits give low values 0.977 | S. cerevisiae deletion strains, locus YPL240C, strain hsp82, hits give low values 0.997 | S. cerevisiae deletion strains, locus YPL241C, strain CIN2, hits give low values 1.02 | S. cerevisiae deletion strains, locus YPL256C, strain CLN2, hits give low values 1.05 | S. cerevisiae deletion strains, locus YPR119W, strain clb2, hits give low values 0.986 | S. cerevisiae deletion strains, locus YPR141C, strain kar3, hits give low values 0.993 | S. cerevisiae deletion strains, locus YPR163C, strain tif3, hits give low values 0.982 | S. cerevisiae deletion strains, locus YPR167C, strain met16, hits give low values 0.988 | S. cerevisiae deletion strains, strain wtn01, hits give low values 0.998 | S. cerevisiae strains, strain wild type, hits give low values 1.01
active: S. cerevisiae deletion strains, locus YKR001C, strain vps1, hits give low values 0.64
